Compound activity deposited in PubChem by several laboratories.
PostGolgi ctrl: growth inhibition of yeast control strain, primary screen, counter-screen for post-Golgi transport modulator project | efflux-deficient yeast background strain, growth absorbance A615, 16 h | inhibition, % at 10 µM | hit rate 5% among 98,000
CYP2C19 inh: blockers of cytochrome P450 2C19 activity – biochemical, luminescence, ADME assay, primary screen; P33261; inhibition, % at 5 µM; CYP2C19 Supersomes, luciferin-H EGE luminescence, 30 min; hit rate 21% among 96,000;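 active means CYP2C19 inhibition above a set limit at 5 µM in the primary screen, cut at about 50% in these data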;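 further: plate controls were negative control wells for no effect and 2.5 mM tranylcypromine positive control for full effect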
CYP2C9 inhib: blockers of cytochrome P450 2C9 activity – biochemical, luminescence, ADME assay, primary screen; inhibition, % at 5 µM; hit rate 20% among 96,000; CYP2C9 Supersomes, luciferin-H conversion; AID 777, 2007;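 active means blocking of liver enzyme CYP2C9 beyond about 50% at 5 µM, limit read from the data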
Target sequence (P11712 whole entry, looked up): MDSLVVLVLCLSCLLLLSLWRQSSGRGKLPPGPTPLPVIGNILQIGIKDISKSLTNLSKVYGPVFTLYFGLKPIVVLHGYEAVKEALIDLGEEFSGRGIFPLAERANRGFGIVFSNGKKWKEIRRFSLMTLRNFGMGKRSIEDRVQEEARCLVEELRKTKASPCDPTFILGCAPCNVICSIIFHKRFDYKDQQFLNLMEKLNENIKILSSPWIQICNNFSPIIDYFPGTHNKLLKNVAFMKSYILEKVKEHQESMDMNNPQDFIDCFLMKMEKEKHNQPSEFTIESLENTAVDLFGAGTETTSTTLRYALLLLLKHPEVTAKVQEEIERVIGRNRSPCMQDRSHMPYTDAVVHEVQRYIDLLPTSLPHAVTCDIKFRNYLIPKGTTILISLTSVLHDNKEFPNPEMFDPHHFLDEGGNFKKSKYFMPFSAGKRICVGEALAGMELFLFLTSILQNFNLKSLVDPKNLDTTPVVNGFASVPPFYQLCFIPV
CYP2C19 activ: human CYP2C19 activators, primary screen, biochemical, luminescence | recombinant CYP2C19, luciferin-H EGE luminescence; active compounds read high; 0 = fully inhibited enzyme, 1 = untreated enzyme | activation factor at 5 µM | 96,000 tested, under 10 active | Cytochrome P450 2C19 (Homo sapiens), P33261;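 active means activation factor of at least 2 at 5 µM in the primary screen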;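 further: 0 = wells with 2.5 mM tranylcypromine and 1 = vehicle-only wells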
CYP2C9 act: human CYP2C9 activators, primary screen, biochemical, luminescence; recombinant CYP2C9, luciferin-H conversion; active compounds read high; factor 1 = untreated enzyme, 0 = blocked; activation factor at 5 µM; AID 1024, 2008; hit rate 1.4% among 96,000; Cytochrome P450 2C9 (Homo sapiens), P11712;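 active means activation factor of 2 or more for CYP2C9 at a 5 µM dose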;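 further: 0 = sulfaphenazole-blocked wells and 1 = vehicle-only wells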
PostGolgi yeast: phenotypic screen on post-Golgi transport, primary screen; AID 739, 2007; inhibition, % at 10 µM; post-Golgi transport phenotypic cell assay; hit rate 0.9% among 98,000;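 further: yeast cells grown in 1536-well plates; yeast grown about 18 h at 30C before absorbance read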
* = called active by the depositor; . = not tested or not shown. Rows were chosen to be rich in hits. Some 32% of all compounds tested hit in one or more screens of this group. Unless noted, no stated cut-off is given here; in the data, active means inhibition above about 30%; inactive means the rest.

SMILES	PostGolgi ctrl	CYP2C19 inh	CYP2C9 inhib	CYP2C19 activ	CYP2C9 act	PostGolgi yeast
COc1ccc(NC(=O)CN(c2ccc(C)cc2)S(=O)(=O)c2c(C)nn(C)c2C)cc1OC	1.2	-3.4	9.0	1	0.9	-2.0
COC(=O)c1ccc(NC(=O)c2ccccc2NS(C)(=O)=O)cc1	-9.6	23.0	66.5*	0.8	0.3	-16.1
CCOC(=O)CNC(=O)c1cc(-c2ccc3c(c2)OCCO3)oc1C	9.1	6.8	-2.0	0.9	1	-5.3
Cc1c(C=O)c2ccccn2c1C(=O)c1ccccc1	2.7	85.2*	90.4*	0.1	0.1	-4.0
Cc1ccc(-c2ccc(/C=N/NC(=O)CN3CCCC3)o2)cc1Cl	19.2	22.1	11.3	0.8	0.9	0.5
Cn1c(=O)[nH]c(=O)c2c1nc(Br)n2CCSc1nc2ccccc2o1	14.6	24.5	22.7	0.8	0.8	-6.6
COC(=O)c1ccccc1S(=O)(=O)Nc1ccc(OC)nc1	-3.3	85.0*	23.4	0.2	0.8	26.0
O=C1NCCCc2nonc21	6.1	-15.6	-13.5	1.2	1.1	-1.1
CCN(CCCNC(=O)c1cn(CC)c2ccc(S(=O)(=O)N(C)C)cc2c1=O)c1cccc(C)c1	5.6	41.9	76.8*	0.6	0.2	6.0
Cc1cc(C)nc(N2CCCC(C(=O)Nc3cc(F)ccc3C)C2)n1 (centres undefined)	30.1*	64.7*	-25.8	0.4	1.3	2.8
Cc1cc(OCC(F)(F)C(F)(F)C(F)(F)C(F)(F)C(F)(F)C(F)F)nc(N)n1	2.8	64.0*	56.7*	0.4	0.4	37.0*
CCOc1ccccc1NC1=C(Cl)C(=O)N(Cc2ccccc2)C1=O	32.5*	52.3*	70.4*	0.5	0.3	11.5
COCCCNC(=O)c1ccccc1NS(C)(=O)=O	4.3	0.7	-5.2	1	1.1	11.2
O=C(NCc1ccco1)C(c1ccco1)N(CCc1ccccc1)C(=O)Cn1nnc2ccccc21 (centres undefined)	9.0	8.2	-4.2	0.9	1	-2.0
O=C(OCC(=O)N1CCN(c2ccccc2)CC1)c1ccc2ccccc2n1	5.4	-0.7	-130.4	1	2.3*	-0.3
CCc1cc(-c2n[nH]c(C)c2Oc2ccc(C(C)C)cc2)c(O)cc1O	87.2*	67.0*	82.7*	0.3	0.2	-6.0
O=C(NCCc1cccc(Cl)c1)c1cccnc1	5.5	40.4	-2.1	0.6	1	.
Cc1nc2ccccn2c1-c1csc(NCc2ccco2)n1	20.1	72.5*	59.4*	0.3	0.4	1.1
Cn1c(=O)n(C)c2cc(/C=N/n3cnnc3)ccc21	13.8	16.7	12.5	0.8	0.9	12.8
CCC(Oc1ccccc1)C(=O)Nc1ccc(S(=O)(=O)Nc2cnc3ccccc3n2)cc1 (centres undefined)	11.7	5.8	28.6	0.9	0.7	-0.5
CS(=O)(=O)N(CC(=O)Nc1c(F)cccc1F)c1cccc([N+](=O)[O-])c1	-4.3	21.2	16.8	0.8	0.8	2.0
O=S(=O)(c1cnccc1N1CCN(/N=C/c2ccccc2)CC1)N1CCCCC1	17.1	7.4	23.4	0.9	0.8	6.6
O=C(NCCO)c1scc2c1OCCO2	-1.1	-7.9	-17.0	1.1	1.2	-6.7
O=C(Nc1cccc2ccccc12)OC1C=CS(=O)(=O)C1 (centres undefined)	0.6	.	.	.	.	5.2
CC(C)(C)NC(=O)CSC(=Nc1ccc(F)cc1)NC#N	-4.2	72.1*	41.3	0.3	0.6	-4.2
Clc1ccc2c(NCc3ccccn3)ncnc2c1	-4.5	61.6*	47.6	0.4	0.5	-3.9
Cc1noc(C(=O)NCc2ccc(F)cc2)c1Cl	7.0	11.3	-14.0	0.9	1.1	-3.3
CC(C)NC(=O)C(=O)NCCc1ccc(Cl)cc1	-1.1	92.3*	2.4	0.1	1	2.6
